Source: the supplement of paper PMC3334620
Whole data set: some 33,000 sequences, median “E-score (-0.5 to 0.5)” near -0.056, cut for the highest 2% near 0.38. The sample as a whole holds a higher share of the highest values than the screen did.

What follows are sequences tested against Stb4 (UniProt P50104) (assay: PBM E-score (8-mer binding enrichment) (E-score (-0.5 to 0.5)); higher = stronger / more preferred TF binding). Details: protein concentration: 200 nM; construct: GST-DNA-binding domain.
Chain of UniProt P50104 (P50104 whole entry, the tested form may be a part): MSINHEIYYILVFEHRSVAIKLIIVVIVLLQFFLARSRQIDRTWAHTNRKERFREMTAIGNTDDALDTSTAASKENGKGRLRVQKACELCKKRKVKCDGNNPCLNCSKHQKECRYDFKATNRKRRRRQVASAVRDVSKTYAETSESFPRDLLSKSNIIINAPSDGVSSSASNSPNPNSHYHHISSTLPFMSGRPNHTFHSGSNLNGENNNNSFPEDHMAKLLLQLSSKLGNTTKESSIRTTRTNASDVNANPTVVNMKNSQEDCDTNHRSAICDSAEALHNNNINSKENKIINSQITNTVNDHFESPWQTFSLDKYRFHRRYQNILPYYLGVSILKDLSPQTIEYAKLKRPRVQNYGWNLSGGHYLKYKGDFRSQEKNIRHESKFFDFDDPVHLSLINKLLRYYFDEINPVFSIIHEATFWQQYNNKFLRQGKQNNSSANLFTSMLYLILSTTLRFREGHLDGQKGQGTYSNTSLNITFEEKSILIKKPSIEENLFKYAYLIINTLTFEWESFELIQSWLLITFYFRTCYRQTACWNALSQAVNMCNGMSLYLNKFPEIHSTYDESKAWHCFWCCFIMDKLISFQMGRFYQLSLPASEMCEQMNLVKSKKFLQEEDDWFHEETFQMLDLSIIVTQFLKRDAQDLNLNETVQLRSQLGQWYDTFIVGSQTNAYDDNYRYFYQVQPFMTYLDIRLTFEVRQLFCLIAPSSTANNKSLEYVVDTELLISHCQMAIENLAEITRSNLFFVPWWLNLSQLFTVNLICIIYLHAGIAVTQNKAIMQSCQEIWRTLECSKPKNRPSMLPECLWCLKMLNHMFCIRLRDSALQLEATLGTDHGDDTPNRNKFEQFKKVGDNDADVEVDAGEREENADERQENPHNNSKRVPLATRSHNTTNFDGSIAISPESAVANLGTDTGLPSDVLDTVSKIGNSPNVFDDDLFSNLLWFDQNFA
Procedure: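 Universal 'all 10-mer' protein binding microarrays (Agilent AMADID 015681) probed with GST-tagged S. cerevisiae TFs (full-length or DBD) made by in vitro transcription/translation (PURExpress), about 100-200 nM. Bound TF was detected with fluorescent anti-GST. Each ungapped 8-mer (which stands for itself and its reverse complement) is scored by the PBM enrichment score (E-score), a modified Wilcoxon-Mann-Whitney statistic from -0.5 to +0.5, computed with the Universal PBM Analysis Suite. Scale: above 0.35 generally sequence-specific binding.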

Row | Sequence | PBM E-score
1 | AAGAAATA | -0.0625
2 | TACGAAAA | -0.0536
3 | ACTGTACG | -0.153
4 | AAGTTCCG | 0.434
5 | TCACCCAA | -0.112
6 | GGGTTTAA | 0.0372
7 | AGTATCAT | 0.0471
8 | CCTCCACC | -0.0886
9 | CTTCGGCA | 0.443
10 | CTCGGGCC | 0.343
11 | CACCCGAC | 0.384
12 | AGAGACCC | -0.0488
13 | AAAGGGTC | -0.0434
14 | AGTCGGCC | 0.168
15 | AGCATACT | -0.166
16 | ACCCGGAT | 0.374
17 | CACGCATG | -0.209
18 | CGATGATA | 0.122
19 | CACGAAGA | -0.255
20 | CCCGGGAA | 0.355
21 | ATCGGGAC | 0.284
22 | GCCAATAA | 0.0672
23 | GGATCGGA | 0.402
24 | GGATCGAA | 0.214
25 | AACTCGTG | 0.0628

Row | Sequence | PBM E-score
26 | ACTCTAGG | -0.212
27 | AGGACTGA | -0.0328
28 | AAGCCGAA | 0.407
29 | AGTAAAAC | -0.181
30 | CCGAGTCC | 0.403
31 | TCTGACCA | -0.24
32 | ACGAGAAG | -0.264
33 | ATATCCTA | -0.0944
34 | AGGATAGC | 0.206
35 | AGTGCCGA | 0.423
36 | GAGCCCCC | -0.168
37 | CGGCCCGA | 0.444
38 | TACTCGCA | -0.0584
39 | CGGGGCCA | 0.22
40 | AGGGGAGA | -0.0188
41 | AATCCGCA | 0.157
42 | AGGGCCGA | 0.232
43 | ATCGCCCG | 0.152
44 | CCGAGGCA | 0.396
45 | GCATCCTA | -0.163
46 | ATTTCGCG | 0.0954
47 | GTCGGGGA | 0.225
48 | CATCTGTC | 0.0312
49 | ACCGAAGC | 0.287
50 | GTACCGAA | 0.358

Row | Sequence | PBM E-score
51 | CCGAGGAG | 0.393
52 | ACGACCGA | 0.0769
53 | ACTCATCT | -0.224
54 | CCGAATCC | 0.427
55 | CACGAGAA | -0.167
56 | ACACTGAG | -0.128
57 | AAGCTCGC | -0.0388
58 | AGCTGATA | -0.047
59 | ATGTTCCG | 0.448
60 | CGCGAGAC | -0.0463
61 | CATCCGGA | 0.406
62 | CTCGGCTC | 0.422
63 | ACGCTGAG | -0.29
64 | ACGAGGTC | -0.278
65 | CGGCGGAA | 0.408
66 | CAGCTCGA | -0.144
67 | CATCCGGC | 0.397
68 | GCCGAGGA | 0.4
69 | CAAGAAAG | -0.0821
70 | AGAGCAAC | -0.287
71 | AACTCCGG | 0.352
72 | ACTTCGGG | 0.407
73 | AGCGCTCA | -0.191
74 | CGTGCCCA | 0.00213
75 | CATTTGTA | -0.106

Row | Sequence | PBM E-score
76 | TACGGATA | 0.385
77 | ATGGCTAA | -0.0251
78 | ACCTACGA | -0.199
79 | TGTCGGAA | 0.416
80 | ACTCGTAA | 0.0295
81 | ACCTTCGG | 0.404
82 | CACGGATC | 0.35
83 | AGTCCCGC | 0.15
84 | ACTCTATC | -0.0391
85 | CCCTTCGG | 0.401
86 | CCATCGCA | -0.229
87 | ACATAATA | -0.153
88 | GTACTGTA | -0.171
89 | AACGTCGC | -0.129
90 | CAATTTAA | -0.105
91 | CTCTCAGC | -0.362
92 | CACTTCCA | -0.0868
93 | ATACTAAT | -0.00279
94 | TATCCGAA | 0.493
95 | CGGAAGTA | 0.419
96 | ATCCTCGC | -0.0124
97 | CGCGGCCG | 0.136
98 | ATCTATGA | -0.0937
99 | GCGTCGGA | 0.449
100 | CACTGGTA | -0.276

Row | Sequence | PBM E-score
101 | AGGGGAAT | 0.0637
102 | AGAGGGCA | -0.289
103 | CTCGGGAA | 0.462
104 | CACTGCCA | -0.176
105 | AAATCTAT | -0.00166
106 | TCGGGGCA | 0.226
107 | CAGAGCGG | -0.0262
108 | GCGGAAGA | 0.317
109 | CCAATATC | 0.137
110 | GCGAGCGA | -0.0989
111 | GCCATGGC | -0.361
112 | ATTGAGAA | -0.0694
113 | CCCGGACG | 0.163
114 | AGGCCCGA | 0.233
115 | CGTTACTA | -0.124
116 | GCCTCGTA | -0.0917
117 | AGTATCGA | -0.072
118 | CCCTTCGC | -0.135
119 | AGTATCCG | 0.436
120 | ACCCATAG | -0.221
121 | CCGAGTAG | 0.391
122 | GATGCTTA | -0.00303
123 | CGGATGAA | 0.433
124 | CCACTCTC | 0.0625
125 | CAGGGCAC | -0.15

Row | Sequence | PBM E-score
126 | ACGAAGGC | -0.0627
127 | CTCCGAAG | 0.413
128 | AACACCCG | 0.4
129 | CTACAGTC | -0.214
130 | ACTAGAAC | 0.0472
131 | CCATCCGC | 0.28
132 | AGGAACGC | -0.097
133 | GGCACACC | 0.0691
134 | CGAGTGAC | -0.0128
135 | AAGTCTTC | -0.108
136 | GTCGGTAA | 0.333
137 | GCCTTCAA | -0.13
138 | CCCGAGAC | 0.412
139 | TATTTTGA | -0.151
140 | CCCCCCTA | -0.178
141 | AAATTGTG | -0.295
142 | CATACGGG | 0.152
143 | CCGAGCAC | 0.413
144 | ATAAGTAG | -0.157
145 | ACAGCCGG | 0.35
146 | CCGCTCGA | 0.11
147 | ACGCAAAT | -0.00753
148 | GAAGAGTC | -0.0545
149 | CCGAGATA | 0.405
150 | CACTGGCA | -0.23

Row | Sequence | PBM E-score
151 | AAGGCCAA | -0.173
152 | GTGAAAGA | 0.0652
153 | GCCGGACA | 0.154
154 | CGGTGGTA | 0.0785
155 | GGGAATAA | 0.233
156 | ACCCAATG | -0.174
157 | GTCGAAAC | -0.0645
158 | CGCGCCTA | 0.0819
159 | CCGGGTAA | 0.418
160 | TAAGTTGA | -0.103
161 | CGGATAGC | 0.394
162 | CCATCCGG | 0.332
163 | ATGCCTTC | -0.0568
164 | CAAATGCG | -0.127
165 | GTCGAGGA | -0.239
166 | ATAATCAT | -0.0964
167 | AGTTTTCG | 0.152
168 | TCCGCCGA | 0.403
169 | CCGGGGAC | 0.157
170 | ATTGACGA | -0.138
171 | AGTTCGTG | -0.157
172 | AGCCGCGG | 0.315
173 | CTCCGCGC | 0.168
174 | ATCGGATC | 0.43
